Laboratory results reported in PubChem BioAssay (NCI).
Compounds without any hit were thinned out: in the full panel of roughly 79,000, 15% have a hit. Calls of active or inactive are those of the source. No stated cut-off is given here; in the data, active means growth inhibition above about 70%; inactive means the rest.

Assay: NCI Yeast Anticancer Drug Screen. Data for the mec2-1 strain (AID 157)
Details: S. cerevisiae mec2-1 strain, at 50.0 µM (retest, dose inferred, filed as 5.0), hits give high values
Summary of the method: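 Growth inhibition is read against vehicle-treated controls after compound exposure of the mec2-1 yeast strain, which is defective in DNA damage repair or cell cycle control.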
For `O=CC=C(c1ccccc1)c1ccccc1`, the growth inhibition was 93% (active).
In the case of `FC(F)(F)c1nc2nc(Cl)c(Cl)nc2n1CCCN1CCOCC1`, the growth inhibition is reported as 15% (inactive).
In the case of `BrCC[P+](c1ccccc1)(c1ccccc1)c1ccccc1`, the growth inhibition is reported as 98% (active).
In the case of `N#CSc1ccc(S(N)(=O)=O)cc1`, the growth inhibition is reported as 95% (active).
For `O=[N+]([O-])c1ccc2nc3ccccc3cc2c1`, the growth inhibition was 85% (active).
In the case of `O=C(NC(Nc1ccc(F)c(Cl)c1)(C(F)(F)F)C(F)(F)F)C(C(F)(F)F)C(F)(F)F`, the growth inhibition is reported as 92% (active).
In the case of `O=C(/C=C\c1ccc(Cl)cc1Cl)c1cccs1`, the growth inhibition is reported as 18% (inactive).
In the case of `O=C(NCCCCNCCCNC(=O)c1cc(-c2ccccc2)nc2ccccc12)c1cc(-c2ccccc2)nc2ccccc12`, the growth inhibition is reported as 59% (inactive).
For `NC(=NCc1ccccc1)N/N=C\c1ccnc2ccccc12`, the growth inhibition was 56% (inactive).
With `CCCCN(CCCC)CCSc1ccc(Cl)cc1` the growth inhibition was 66% (inactive).
With `COc1cc(C2C3=C(COC3=O)Oc3cc4c(cc32)OCO4)ccc1O` (stereo not drawn) the growth inhibition was -10% (inactive).
With `C#CCCCc1ccccc1` the growth inhibition was 18% (inactive).
With `CCc1ccc(NS(=O)(=O)c2ccccc2)c([N+](=O)[O-])c1` the growth inhibition was 39% (inactive).
For `COc1ccc(C2c3cc4c(cc3OC(C)(O)C2C)OCO4)c(OC)c1` (stereo not drawn), the growth inhibition was 63% (inactive).
In the case of `COC(=O)c1ccc(CCC2=CC(=O)C(Br)=CC2=O)cc1`, the growth inhibition is reported as 98% (active).
With `NNC(=O)CCc1ccc2ccc3ccccc3c2c1` the growth inhibition was 2% (inactive).
In the case of `Cn1c2ccccc2c(=O)c2cc(NC(=O)CCCCC(=O)Nc3ccc4c(c3)c(=O)c3ccccc3n4C)ccc21`, the growth inhibition is reported as 6% (inactive).
For `CC(CC(C)(C)[N+](C)(C)C)[N+](C)(C)C` (stereo not drawn), the growth inhibition was 97% (active).
For `CC1CCN(CCC(=O)c2ccc(Cl)cc2)CC1`, the growth inhibition was 37% (inactive).
For `CCCCCCCCCCCCCCC(C(=O)[O-])[n+]1ccccc1` (stereo not drawn), the growth inhibition was 97% (active).
For `CNC1C(OC2C(OC3C(O)C(O)C(N=C(N)N)C(O)C3N=C(N)N)OC(C)C2(O)CO)OC(CO)C(O)C1O` (stereo not drawn), the growth inhibition was 19% (inactive).
In the case of `O=C(O)c1ccccc1-c1ccccc1C(=O)Nc1ccc2c(c1)Cc1ccccc1-2`, the growth inhibition is reported as 23% (inactive).
With `O=[N+]([O-])c1cccc2nc3ccccc3c(NCCCN3CCOCC3)c12` the growth inhibition was 99% (active).
In the case of `C=CC(C)(O)CCC1C(=C)C(O)CC2C(C)(C)CCCC12C` (stereo not drawn), the growth inhibition is reported as 52% (inactive).
With `CN1c2ccc(Cl)cc2C(=O)NC1c1ccc([N+](=O)[O-])s1` (stereo not drawn) the growth inhibition was 95% (active).
For `[O-][n+]1c2ccc(O)cc2nc2ccc(Br)cc21`, the growth inhibition was 81% (active).
With `O=C1c2ccccc2-c2nc3ccccc3nc21` the growth inhibition was 98% (active).
For `CCCCN1C(=O)N(c2ccc(OCC)cc2)C2N(CCCC)C1C(C)(C)C2(C)C` (stereo not drawn), the growth inhibition was 62% (inactive).
With `CO[C@H]1C[C@](C)(O)Cc2cc3c(c(O)c21)C(=O)c1c(O)cc2c(c1C3=O)O[C@@H]1O[C@@]2(C)[C@H](O)[C@@H](N(C)C)[C@@H]1O` the growth inhibition was -11% (inactive).
In the case of `COc1cc2c(cc1[N+](=O)[O-])C(=O)C(Br)(Br)CCC2`, the growth inhibition is reported as 100% (active).
For `O=C1OC(CCl)CN1/N=C/c1ccc([N+](=O)[O-])o1` (stereo not drawn), the growth inhibition was 76% (active).
For `CN(C)CCOc1ccc2c(c1)C/C(=C/c1ncc([N+](=O)[O-])n1C)C2=O`, the growth inhibition was 95% (active).
With `CCCCCCCCCCCCCCCCCCN(C)CC(COP(=O)([O-])OCC[N+](C)(C)C)OC` (stereo not drawn) the growth inhibition was 99% (active).
For `CC(C)c1ccccc1NC(=O)/C(Cl)=C(\Cl)C(=O)O`, the growth inhibition was 27% (inactive).
With `O=[N+]([O-])C(=C(Sc1ccccc1)Sc1ccccc1)C(Cl)=C(Cl)Cl` the growth inhibition was 26% (inactive).
In the case of `C(=C\c1ccccc1)/COc1ccccc1C(N1CCOCC1)n1nc2ccccc2n1` (stereo not drawn), the growth inhibition is reported as 95% (active).
For `O=C1C(Nc2ccccc2)=C(Oc2ccccc2)C(=O)c2ccccc21`, the growth inhibition was 20% (inactive).
For `CCN(CC)CCN1C(=O)c2cccc3cc(OC)cc(c23)C1=O`, the growth inhibition was 19% (inactive).
With `CN(C)Cc1cc(N=Nc2ccc(Cl)cc2)cc(CN(C)C)c1O` the growth inhibition was 47% (inactive).

Same assay, conditions: S. cerevisiae mec2-1 strain, at 50.0 µM, hits give high values
With `O=CC=C(c1ccccc1)c1ccccc1` the growth inhibition was -13.3% (inactive).
In the case of `FC(F)(F)c1nc2nc(Cl)c(Cl)nc2n1CCCN1CCOCC1`, the growth inhibition is reported as 33.1% (inactive).
For `BrCC[P+](c1ccccc1)(c1ccccc1)c1ccccc1`, the growth inhibition was 90.2% (active).
With `N#CSc1ccc(S(N)(=O)=O)cc1` the growth inhibition was 47.6% (inactive).
With `O=[N+]([O-])c1ccc2nc3ccccc3cc2c1` the growth inhibition was 55.5% (inactive).
In the case of `O=C(NC(Nc1ccc(F)c(Cl)c1)(C(F)(F)F)C(F)(F)F)C(C(F)(F)F)C(F)(F)F`, the growth inhibition is reported as 27.6% (inactive).
In the case of `O=C(/C=C\c1ccc(Cl)cc1Cl)c1cccs1`, the growth inhibition is reported as -6.25% (inactive).
In the case of `O=C(NCCCCNCCCNC(=O)c1cc(-c2ccccc2)nc2ccccc12)c1cc(-c2ccccc2)nc2ccccc12`, the growth inhibition is reported as 97.3% (active).
With `NC(=NCc1ccccc1)N/N=C\c1ccnc2ccccc12` the growth inhibition was 48.8% (inactive).
With `CCCCN(CCCC)CCSc1ccc(Cl)cc1` the growth inhibition was 94.7% (active).
For `COc1cc(C2C3=C(COC3=O)Oc3cc4c(cc32)OCO4)ccc1O` (stereo not drawn), the growth inhibition was 32.2% (inactive).
For `C#CCCCc1ccccc1`, the growth inhibition was 47.4% (inactive).
For `CCc1ccc(NS(=O)(=O)c2ccccc2)c([N+](=O)[O-])c1`, the growth inhibition was 55% (inactive).
With `COc1ccc(C2c3cc4c(cc3OC(C)(O)C2C)OCO4)c(OC)c1` (stereo not drawn) the growth inhibition was 94% (active).
With `COC(=O)c1ccc(CCC2=CC(=O)C(Br)=CC2=O)cc1` the growth inhibition was 68.2% (inactive).
With `NNC(=O)CCc1ccc2ccc3ccccc3c2c1` the growth inhibition was -10.2% (inactive).
With `Cn1c2ccccc2c(=O)c2cc(NC(=O)CCCCC(=O)Nc3ccc4c(c3)c(=O)c3ccccc3n4C)ccc21` the growth inhibition was 12.4% (inactive).
For `CC(CC(C)(C)[N+](C)(C)C)[N+](C)(C)C` (stereo not drawn), the growth inhibition was 96% (active).
For `CC1CCN(CCC(=O)c2ccc(Cl)cc2)CC1`, the growth inhibition was 29.1% (inactive).
With `CCCCCCCCCCCCCCC(C(=O)[O-])[n+]1ccccc1` (stereo not drawn) the growth inhibition was 99% (active).
For `CNC1C(OC2C(OC3C(O)C(O)C(N=C(N)N)C(O)C3N=C(N)N)OC(C)C2(O)CO)OC(CO)C(O)C1O` (stereo not drawn), the growth inhibition was 93.5% (active).
With `O=C(O)c1ccccc1-c1ccccc1C(=O)Nc1ccc2c(c1)Cc1ccccc1-2` the growth inhibition was 73.5% (active).
With `O=[N+]([O-])c1cccc2nc3ccccc3c(NCCCN3CCOCC3)c12` the growth inhibition was 97.3% (active).
With `C=CC(C)(O)CCC1C(=C)C(O)CC2C(C)(C)CCCC12C` (stereo not drawn) the growth inhibition was 44.5% (inactive).
In the case of `CN1c2ccc(Cl)cc2C(=O)NC1c1ccc([N+](=O)[O-])s1` (stereo not drawn), the growth inhibition is reported as 93.2% (active).
In the case of `[O-][n+]1c2ccc(O)cc2nc2ccc(Br)cc21`, the growth inhibition is reported as 78.8% (active).
In the case of `O=C1c2ccccc2-c2nc3ccccc3nc21`, the growth inhibition is reported as -35.1% (inactive).
In the case of `CCCCN1C(=O)N(c2ccc(OCC)cc2)C2N(CCCC)C1C(C)(C)C2(C)C` (stereo not drawn), the growth inhibition is reported as 19.9% (inactive).
In the case of `CO[C@H]1C[C@](C)(O)Cc2cc3c(c(O)c21)C(=O)c1c(O)cc2c(c1C3=O)O[C@@H]1O[C@@]2(C)[C@H](O)[C@@H](N(C)C)[C@@H]1O`, the growth inhibition is reported as -11.2% (inactive).
With `COc1cc2c(cc1[N+](=O)[O-])C(=O)C(Br)(Br)CCC2` the growth inhibition was 93.5% (active).
With `O=C1OC(CCl)CN1/N=C/c1ccc([N+](=O)[O-])o1` (stereo not drawn) the growth inhibition was 44.2% (inactive).
For `CN(C)CCOc1ccc2c(c1)C/C(=C/c1ncc([N+](=O)[O-])n1C)C2=O`, the growth inhibition was 89.2% (active).
In the case of `CCCCCCCCCCCCCCCCCCN(C)CC(COP(=O)([O-])OCC[N+](C)(C)C)OC` (stereo not drawn), the growth inhibition is reported as 93.4% (active).
In the case of `CC(C)c1ccccc1NC(=O)/C(Cl)=C(\Cl)C(=O)O`, the growth inhibition is reported as 6.85% (inactive).
In the case of `O=[N+]([O-])C(=C(Sc1ccccc1)Sc1ccccc1)C(Cl)=C(Cl)Cl`, the growth inhibition is reported as 46.5% (inactive).
For `C(=C\c1ccccc1)/COc1ccccc1C(N1CCOCC1)n1nc2ccccc2n1` (stereo not drawn), the growth inhibition was 98.8% (active).
For `O=C1C(Nc2ccccc2)=C(Oc2ccccc2)C(=O)c2ccccc21`, the growth inhibition was 24.4% (inactive).
For `CCN(CC)CCN1C(=O)c2cccc3cc(OC)cc(c23)C1=O`, the growth inhibition was 1.45% (inactive).
For `CN(C)Cc1cc(N=Nc2ccc(Cl)cc2)cc(CN(C)C)c1O`, the growth inhibition was 88.9% (active).
